Measurements published in PubChem BioAssay AID1347418 (Sanford-Burnham Center for Chemical Genomics, 2020).
The campaign covered roughly 1,300 compounds. About 750 (58%) were called active. The list shows a part of the results.

Target: Sulfhydryl oxidase 1 (Homo sapiens) (UniProt O00391)
Experiment: inhibition of human sulfhydryl oxidase QSOX1 – biochemical, ROS-Glo H2O2 luminescence, HTS, primary screen (AID 1347418)
Settings: recombinant QSOX1, ROS-Glo H2O2 luminescence; at 12.5 µM; hits give high values; active = any value above zero

Sulfhydryl oxidase 1 (Homo sapiens), sequence (O00391 whole entry, looked up): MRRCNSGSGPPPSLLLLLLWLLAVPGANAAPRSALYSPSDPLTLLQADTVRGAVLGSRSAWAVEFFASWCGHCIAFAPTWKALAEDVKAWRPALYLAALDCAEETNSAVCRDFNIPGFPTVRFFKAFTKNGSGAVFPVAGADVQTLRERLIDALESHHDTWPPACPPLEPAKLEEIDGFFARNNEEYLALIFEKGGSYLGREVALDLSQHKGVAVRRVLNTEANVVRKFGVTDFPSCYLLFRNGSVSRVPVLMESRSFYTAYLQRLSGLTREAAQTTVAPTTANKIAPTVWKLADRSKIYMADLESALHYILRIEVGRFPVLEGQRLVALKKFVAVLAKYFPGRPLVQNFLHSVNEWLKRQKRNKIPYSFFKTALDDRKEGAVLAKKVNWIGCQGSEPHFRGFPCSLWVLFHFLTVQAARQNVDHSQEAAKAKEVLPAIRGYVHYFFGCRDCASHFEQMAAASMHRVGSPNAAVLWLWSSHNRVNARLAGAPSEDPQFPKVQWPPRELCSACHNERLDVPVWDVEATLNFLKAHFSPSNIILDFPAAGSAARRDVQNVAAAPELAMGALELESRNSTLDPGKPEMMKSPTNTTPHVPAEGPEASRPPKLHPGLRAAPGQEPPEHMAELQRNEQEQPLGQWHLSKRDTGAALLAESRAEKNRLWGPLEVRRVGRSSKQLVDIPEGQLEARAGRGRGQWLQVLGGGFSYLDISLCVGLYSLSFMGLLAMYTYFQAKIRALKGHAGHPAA

inhibition, inactive:
CCN(CC)CC#CCOC(=O)C(O)(c1ccccc1)C1CCCCC1 (centres undefined) -2.5%, N[C@H](CCCP(=O)(O)O)C(=O)O -1.3%, Nc1nc2ccc(OC(F)(F)F)cc2s1 -3.9%, Cn1ccnc1 -4.4%, O=C(O)C1=CCNCC1 -1.6%, O=C(O)CCC(C(=O)O)N1C(=O)c2ccccc2C1=O (centres undefined) -1%, CC(N)(C(=O)O)c1ccc(C(=O)O)cc1 (centres undefined) -3.7%, CN(C)CCC=C1c2ccccc2CCc2ccccc21 -4.4%, Nc1cc(Cl)c(NC2=NCCN2)c(Cl)c1 -2.8%, CCCCCCCCc1ccc(-c2ccc(C(=O)O)cc2)cc1 -5.7%, CN(C)c1nc(N(C)C)nc(N(C)C)n1 -0.9%, Nc1ncnc2c1ncn2C1CCCO1 (centres undefined) -0.8%, CC(=O)[C@H]1CC[C@H]2[C@@H]3CCC4=CC(=O)CC[C@]4(C)[C@H]3CC[C@]12C -0.5%, CC(=O)OCC(=O)[C@@]1(O)CC[C@H]2[C@@H]3CCC4=CC(=O)CC[C@]4(C)[C@H]3C(=O)C[C@@]21C -7.3%, O=C(O)CN(CCOCCOCCN(CC(=O)O)CC(=O)O)CC(=O)O -5.4%, Cn1ncc(S(=O)(=O)Cc2ccccc2)c(Br)c1=O -5.4%, CCCCC1C(=O)N(c2ccccc2)N(c2ccccc2)C1=O -5.9%, CCCNCC(O)COc1ccccc1C(=O)CCc1ccccc1 (centres undefined) -7.1%, c1cnc2c(c1)ccc1cccnc12 -2.1%, NCCCC(=O)O -4%, Cn1cc(C2=C(c3ccc(Cl)cc3Cl)C(=O)NC2=O)c2ccccc21 -1.7%, C#CCN1C(C)=C(C(=O)OC)C(c2cccc([N+](=O)[O-])c2)C(C(=O)OCC)=C1C (centres undefined) -3%, CCOC(=O)N1CCC(=C2c3ccc(Cl)cc3CCc3cccnc32)CC1 -1.5%, CC(N)C(=O)OC(C)(C)Cc1ccc(Cl)cc1 (centres undefined) -3.5%, NCCCCCCCCCCN 0%, COc1cc2c(CCNC(C)=O)c[nH]c2cc1Cl -1.4%, COc1ccc(NC=O)c(C(=O)CCNC(C)=O)c1 -0.8%, Cc1cccc(C)c1OCC(C)N (centres undefined) -0.4%, NC(Cc1ccc(Cl)cc1)C(=O)O (centres undefined) -3.4%, C[C@@H](O)[C@H]1C(=O)N2C(C(=O)O)=C(SCCN=CN)C[C@H]12 -5.2%, NCC1OC(O[C@@H]2[C@H](O)C(OC3C(O)C(N)CC(N)C3OC3OC(CO)C(O)C(O)C3N)O[C@@H]2CO)C(N)C(O)C1O (some centres undefined) -3.5%, CC1COc2c(N3CCN(C)CC3)c(F)cc3c(=O)c(C(=O)O)cn1c23 (centres undefined) -1.5%, CC(C)(C(=O)O)c1ccc(C(O)CCCN2CCC(C(O)(c3ccccc3)c3ccccc3)CC2)cc1 (centres undefined) -1.3%, CC1CCN=C(N)S1 (centres undefined) -1.8%, CCC1(O)CC2CN(CCc3c([nH]c4ccccc34)[C@@](C(=O)OC)(c3cc4c(cc3OC)N(C=O)C3[C@]45CCN4CC=C[C@@](CC)([C@@H](OC(C)=O)[C@]3(O)C(=O)OC)[C@H]45)C2)C1 (some centres undefined) -0.2%, NC(=O)C(=O)O -8.6%, Nc1ncn([C@@H]2O[C@H](CO)[C@H](O)C2O)c(=O)n1 (some centres undefined) -0.8%, COc1ccc(Cl)cc1C(=O)NCCc1ccc(S(=O)(=O)NC(=O)NC2CCCCC2)cc1 -5.6%, CCCn1c(=O)[nH]c(=O)c2[nH]cnc21 -1.8%, O=C(O)[C@@H]1C[C@H](C(=O)O)N1 -6.9%, CC(N)(Cc1ccc(O)cc1)C(=O)O (centres undefined) 0%, O=c1onc2n1-c1cc(Br)ccc1OC2 -0.8%, C=Cc1c(C)c2cc3[nH]c(cc4nc(cc5nc(cc1[nH]2)C(C)=C5CCC(=O)O)C(CCC(=O)O)=C4C)c(C)c3C=C -1.1%, Nc1ncnc2c1ncn2[C@@H]1O[C@H](CO)[C@H](O)C1O (some centres undefined) -0.5%, Cc1cc(C(C)(C)C)c(O)c(C)c1CC1=NCCN1 -1.4%

inhibition, active:
CSC(N)=NCCC[C@H](N)C(=O)O 1.7%, CC(C)NNC(=O)c1ccncc1 1.1%, NC(N)=NCCC[C@H](N)C(=O)O 6%, O=C1c2ccccc2C(=O)c2c(NCCc3ccc(O)cc3)ccc(NCCc3ccc(O)cc3)c21 11%, N[C@H](CO)C(=O)O 1.4%, CN=C(NC#N)NCCSCc1nc[nH]c1C 3.1%, O=C1CC2(CCCC2)CC(=O)N1CCCCN1CCN(c2ncccn2)CC1 1.2%, Cc1cccc(/C=C/c2ccccc2)n1 13.7%, NCCCS(=O)(=O)O 4.4%, CCN(CC)CCOCCOC(=O)C1(c2ccccc2)CCCC1 6.3%, CC(CN1c2ccccc2Sc2ccccc21)N(C)C (centres undefined) 43.7%, C/C(=C\c1ccc(C(=O)O)cc1)c1ccc2c(c1)C(C)(C)CCC2(C)C 1.8%, Fc1ccc(CN(C2=NCCN2)c2c(Cl)cccc2Cl)cc1 1.1%, O=C(Nc1ccc([N+](=O)[O-])cc1Cl)c1cc(Cl)ccc1O 8%, OCC1NCC(O)C(O)C1O (centres undefined) 0.3%, O=C(O)C1CCCNC1 (centres undefined) 1%, CN1Cc2c(N)cccc2C(c2ccccc2)C1 (centres undefined) 5.3%, CCCn1cnc2c1c(=O)n(CCCCC(C)=O)c(=O)n2C 2.6%, S=C(S)N1CCCC1 19.5%, CC[C@@H](CO)Nc1nc(NCc2ccccc2)c2ncn(C(C)C)c2n1 6.3%, Cc1[nH]c(=O)c(C#N)cc1-c1ccc2nccn2c1 7.1%, CN(C)CCCN1c2ccccc2CCc2ccccc21 11.1%, CC1C(=O)N(C)C(=O)c2nc[nH]c21 (centres undefined) 0.5%, CC(C)CC(NP(=O)(O)O[C@@H]1O[C@@H](C)[C@H](O)[C@@H](O)[C@H]1O)C(=O)NC(Cc1c[nH]c2ccccc12)C(=O)O (some centres undefined) 4.6%, COc1ccc2c(c1)c(CC(=O)O)c(C)n2C(=O)c1ccc(Cl)cc1 4.9%, CC(=O)O[C@H]1CC2(C)[C@@H](C[C@@H](O)[C@H]3[C@@]4(C)CC[C@@H](O)[C@@H](C)[C@@H]4CC[C@@]32C)/C1=C(/CCC=C(C)C)C(=O)O (some centres undefined) 2.7%, c1ccc(CN2CCC3(CCCc4ccccc43)CC2)cc1 3.6%, CN1C2CCCC1CC(NC(=O)c1nn(C)c3ccccc13)C2 (centres undefined) 3%, O=C(c1cc(O)c(O)c([N+](=O)[O-])c1)c1ccccc1F 14.2%, NCCS 3.5%, O=c1c(O)c(-c2ccc(O)c(O)c2)oc2cc(O)cc(O)c12 33.1%, Cc1cc2c(C(C)C)c(O)c(O)c(C=O)c2c(O)c1-c1c(C)cc2c(C(C)C)c(O)c(O)c(C=O)c2c1O 50.4%, N=c1ccn2c(n1)OC1C(O)[C@@H](CO)O[C@H]12 (some centres undefined) 7.2%, Cn1c(=O)[nH]c2ncn(C)c2c1=O 3%, O=C(CCCCCN1CCN(c2ccccc2-c2ccccc2)CC1)NC1CCCc2ccccc21 (centres undefined) 2.4%, N#C/C(=C\c1ccc(O)c(O)c1)C(=O)NCCCNC(=O)/C(C#N)=C/c1ccc(O)c(O)c1 25%, C#CC(N)CCC(=O)O (centres undefined) 5.9%, Ic1ccc(N2CCN(Cc3c[nH]c4ncccc34)CC2)cc1 15.6%, O=C1Nc2ccc(I)cc2/C1=C/c1cc(Br)c(O)c(Br)c1 1.3%, C[C@](N)(Cc1ccc(O)c(O)c1)C(=O)O 8.7%, Cc1ccc(S(=O)(=O)NC(=O)NN2CCCCCC2)cc1 4.7%, CCn1nc(C(=O)O)c(=O)c2cc3c(cc21)OCO3 3.1%, CCN1CCCC1CNC(=O)c1cc(S(N)(=O)=O)ccc1OC (centres undefined) 3.2%, Nc1nc2[nH]c(=O)cnc2c(=O)[nH]1 2.6%, CCCCCC(O)c1cccc(OCc2ccc3ccccc3n2)c1 (centres undefined) 2.8%, COc1ccccc1N1CCN(CCN(C(=O)c2ccc(F)cc2)c2ccccn2)CC1 7.1%, Nc1cc(=O)[nH]c(N)n1 2%, CCC(=O)c1ccc2c(c1)N(CCCN(C)C)c1ccccc1S2 20.9%, CC(C(O)c1ccc(O)cc1)N1CCC(Cc2ccccc2)CC1 (centres undefined) 7.3%, COc1cc(NS(C)(=O)=O)ccc1Nc1c2ccccc2nc2ccccc12 42.7%, NC[C@@H]1O[C@H](C23CC4CC(CC(C4)C2)C3)Cc2c1ccc(O)c2O 17.8%, C[C@](Cc1ccc(O)c(O)c1)(NN)C(=O)O 10.8%, Nc1nc(SCc2ccc([N+](=O)[O-])cc2)c2ncn([C@@H]3O[C@H](CO)[C@H](O)C3O)c2n1 (some centres undefined) 4.9%, NC1CCN(O)C1=O (centres undefined) 1.1%
